D2 antagonist: D2 dopamine receptor (human) antagonism; HEK293 TREx D2 cells, calcium flux, dopamine EC80; inhibition, % at 10 µM; actives 2% (n = 340,000); in the data active means inhibition above about 30%; inactive means below that, where a call was filed; further: 0% is about no effect
Target sequence (P14416 whole entry, looked up): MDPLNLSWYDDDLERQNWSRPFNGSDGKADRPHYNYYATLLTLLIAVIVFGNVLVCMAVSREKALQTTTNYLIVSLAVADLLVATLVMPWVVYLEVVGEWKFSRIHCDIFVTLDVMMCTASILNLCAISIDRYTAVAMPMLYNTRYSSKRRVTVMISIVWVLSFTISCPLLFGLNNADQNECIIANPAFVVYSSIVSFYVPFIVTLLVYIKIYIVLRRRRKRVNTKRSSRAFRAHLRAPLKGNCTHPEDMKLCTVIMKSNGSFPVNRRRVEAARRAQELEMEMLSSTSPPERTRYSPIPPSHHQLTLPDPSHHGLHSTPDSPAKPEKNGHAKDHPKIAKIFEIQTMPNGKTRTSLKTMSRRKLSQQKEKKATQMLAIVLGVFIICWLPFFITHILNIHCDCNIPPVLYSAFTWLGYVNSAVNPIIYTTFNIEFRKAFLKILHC
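Compounds are added to dye-loaded, induced HEK293 T-REx cells coupled to calcium release via D2; after a 3 min kinetic read an EC80 dopamine stimulus is given and fluorescence is recorded for 3 more min.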
D2 PAM-1: D2 dopamine receptor (human) potentiation; HEK293 T-REx D2, calcium flux, EC20 dopamine potentiation; potentiation, % at 10 µM; actives 0.34% (n = 340,000);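 active means potentiation over 3 SD above the plate norm, cut at about 30% in these data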; further: 0% is about no effect
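Tetracycline-induced Hek293 Trex D2 cells, force-coupled to calcium, loaded with no-wash calcium dye. Compound added with 180 s kinetic read for agonism, then EC20 dopamine and a further 180 s read for potentiation.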
D2 ag-1: agonists of human D2 dopamine receptor (beta-arrestin); P14416; DiscoveRx PathHunter D2 beta-arrestin, luminescence, 90 min; 100% = 57 uM dopamine signal; activation, % (test concentration not listed); actives 0.084% (n = 360,000); AID 624465; in the data active means activation above about 40%; inconclusive means between about 15% and that limit
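Agonist mode: compounds alone added to overnight-plated D2 PathHunter cells for 90 min at 37 C, with 57 uM final dopamine (EC100) defining full response. Beta-arrestin recruitment detected by chemiluminescent reagent, read after 1 h at ambient temperature.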
D2 ag-2: activates the human D2 dopamine receptor. P14416. HEK293 T-REx D2 cells, calcium flux agonist mode. activation, % at 2 µM. actives 0.53% (n = 340,000). AID 485358;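 active means activation over 3 SD above normal in the single-dose calcium agonist read, cut at about 30% in these data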; further: 0% is about no effect
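Tetracycline-induced HEK293 Trex cells with D2 receptor force-coupled to calcium signaling, plated overnight at 30 C and loaded with no-wash calcium dye. Calcium flux read kinetically for 180 s after compound addition; responses flag agonists.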
D2 PAM-2: potentiates the human D2 dopamine receptor allosterically. DiscoveRx D2 beta-arrestin cells, luminescence, 90 min; 100% = 57 uM dopamine signal. actives 0.23% (n = 360,000). potentiation, % (concentration not given with the values). AID 624464; in the data active means potentiation above about 50%; inconclusive means mostly about 30% to 49%
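PathHunter beta-arrestin assay in DiscoveRx D2 cells. Compounds were added with an EC20 of dopamine (50 nM final) for 90 min at 37 deg C. Luminescence was read 1 h after detection reagent, with 57 uM dopamine as the EC100 control.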
Starred values were filed as active, the others as inactive; ? = inconclusive; · = no result given. A selection: hits, their analogues and other compounds. The true share with any hit is near 2.4%.

SMILES	D2 antagonist	D2 PAM-1	D2 ag-1	D2 ag-2	D2 PAM-2
CC(C)Cc1nn2c(=O)cc(COC(=O)c3cccc(NC(=O)c4cccs4)c3)nc2s1	·	7	·	1	·
COc1ccc2ccccc2c1/C=N/NC(=O)c1cccc(Br)c1	10	-14	-4	0	-42
CCN1/C(=C/c2ccc3cc(C)ccc3[n+]2CC)Sc2cc(C)ccc21	35*	6	-5	15	-1
COc1ccc(S(=O)(=O)NCC2CCC(C(=O)NCCCN3CCCC3=O)CC2)cc1 (centres undefined)	32*	15	-4	0	-7
Cc1cccc2sc(NC(=O)C3CCCN(S(=O)(=O)c4cccc5nonc45)C3)nc12 (centres undefined)	-9	39*	3	-2	-11
O=S(=O)(/C=C/c1ccccc1)Nc1ccc2c(c1)OCO2	34*	16	-1	0	1
COc1ccc(NC(=O)c2c(NCc3ccc(N(C)C)cc3)sc3c2CCC3)cc1	·	-7	·	0	·
CC(=O)NCCC(=O)Nc1ncc(S(=O)(=O)c2ccc([N+](=O)[O-])cc2)s1	-19	7	10	0	52*
Cc1ccc(-c2nc3ccc([N+](=O)[O-])cc3[nH]2)cc1	45*	0	0	0	-1
CCCN(C(=O)c1c(-c2ccccc2)noc1C)c1c(N)n(Cc2ccccc2)c(=O)[nH]c1=O	65*	-3	0	-1	-2
CS(=O)(=O)Nn1cnc2ccccc2c1=O	4	35*	2	0	-3
Cc1cc(-c2ccc(C)c(S(=O)(=O)NCCc3ccccc3)c2)on1	·	1	·	0	·
FC(F)(F)c1cccc(CN2CCN(c3ncccn3)CC2)c1	·	·	48*	·	?
O=C(NC1CCCC1)c1cc(-c2ccc(Cl)cc2Cl)on1	31*	-10	0	0	-3
O=C(CCN1CCN(c2ccccc2)CC1)c1ccc(Cl)cc1	17	-34	4	33*	-14
Cc1ccccc1NC(=S)NC1CC2CCC(C1)N2Cc1ccco1 (centres undefined)	39*	-18	-2	0	-21
COc1cccc(C(=O)C2CCCN(C/C=C/c3ccccc3OC)C2)c1 (centres undefined)	0	-22	1	-1	-2
COc1ccccc1N1CCN(Cc2cnc3ccc(Cl)cn23)CC1	55*	-29	-4	-1	-9
CC1CCN(CCCNC(=O)CCc2nnc3n(CCc4ccccc4)c(=O)c4ccccc4n23)CC1	61*	3	-2	0	-19
COc1cccc(N2CCN(c3ncc4c(n3)CCN(Cc3ccc(Br)cc3)C4)CC2)c1	·	0	·	2	·
Cc1ccc(Cn2c(CN3CCN(c4cccc(Cl)c4)CC3)nc3c2c(=O)n(C)c(=O)n3C)cc1	·	3	·	1	·
Oc1ccc(-c2nccc(-c3ccc(Cl)cc3)n2)cc1	2	-1	3	-1	-5
COCCn1c(SCC(=O)NCc2ccc3c(c2)OCO3)nnc1C(C)C	-18	0	-2	1	-3
C=C(C)Cn1c(SCC(=O)O)nnc1-c1ccc(C(C)(C)C)cc1	30*	-4	-2	0	8
O=C(NCc1ccccc1)c1cc(C2COCCN2C(=O)C/C=C/c2ccccc2)on1 (centres undefined)	·	·	5	·	-3
SMILES	D2 antagonist	D2 PAM-1	D2 ag-1	D2 ag-2	D2 PAM-2
O=C1c2ccccc2NC(c2ccco2)N1NS(=O)(=O)c1ccccc1 (centres undefined)	33*	2	0	2	0
Cc1cc(C)cc(N(C(=O)c2sc(C)nc2C)C(C(=O)NCc2ccco2)c2ccccc2)c1 (centres undefined)	-7	0	1	0	-13
O=C(c1cncc(Br)c1)N1CCN(c2ccc(N3CCOCC3)nn2)CC1	18	-2	-3	0	-5
CCOC(=O)C1CCN(Cc2cc(C(C)C)c(O)c(C(C)C)c2)CC1	45*	-21	-13	22	-18
O=C(CCn1c(=O)c2cccn2c2ccccc21)Nc1ccc(F)cc1	61*	5	-4	1	-22
COc1cc(/C=N/NC(=O)c2ccc(N(C)S(=O)(=O)c3ccccc3)cc2)cc(OC)c1OC	-3	-3	2	0	-4
CCCCN(C)c1c(C)nc2ccc(C(=O)NCCOc3ccc(OC)cc3)cn12	·	·	5	·	-11
COc1ccc(-c2noc(Cn3c(=O)c4ccccc4n(CC(=O)Nc4cccc(OC)c4)c3=O)n2)cc1	·	1	·	1	·
CC(=O)Nc1cccc(C(=O)OCC(=O)c2ccccc2Cl)c1	41*	-2	-3	2	5
COc1ccc(NC(=S)N(CCCN2CCC(C)CC2)Cc2cccs2)cc1Cl	5	-8	-3	0	-22
CCOC1=CC2=C(C(=O)C(Cl)=CC2=O)[C@@H]2CN(S(=O)(=O)c3ccc(C)cc3)[C@@H](c3ccccc3)[C@H]12	·	·	3	·	3
CC(C)(C)OC(=O)N1CCC(c2c(C(=O)NCc3ccco3)cnn2-c2ccccc2Cl)CC1	·	2	·	1	·
O=C(O)CCCC(=O)Nc1nc(-c2ccc(F)cc2)cs1	9	34*	-1	-1	-9
Cc1cc(C)cc(C(=O)Nc2ccc3[nH]c(=O)[nH]c3c2)c1	30*	-2	4	0	0
CCOC(=O)c1c(NC(=O)c2noc3c2CC(C(C)(C)C)CC3)sc2c1CCCC2 (centres undefined)	·	-5	·	1	·
O=C(Nc1ccc(Cl)cc1)NC1CCCCC1Cc1ccco1 (centres undefined)	-13	-8	-5	3	-5
Cc1cc(=O)c2cc(C(=O)Nc3ccc(C)c(C)c3)ccc2[nH]1	·	11	·	1	·
Cn1c(=O)c2c(nc(-n3ccnc3)n2Cc2ccc([N+](=O)[O-])cc2)n(C)c1=O	31*	-1	-3	0	-14
O=C(CCNS(=O)(=O)c1cccs1)NC1CCN(Cc2ccccc2)CC1	41*	-34	0	1	-12
Cc1cc(NC(=O)C(C)Sc2nc(-c3cccs3)nc3ccccc23)no1 (centres undefined)	10	32*	0	1	-9
COc1ccc(/C=C2\CCc3ccccc3C2=O)cc1O	4	-1	-1	-1	-2
CCOc1ccccc1-c1nc(CN2CCCN(C(=O)c3ccco3)CC2)c(C)o1	33*	-24	-6	-1	-51
CCOC(=O)c1cc(NC(=O)c2ccc(C)cc2)c(=O)n2c1oc1ccc(Cl)cc12	·	-2	·	-1	·
COc1ccc(C(=O)NCCc2csc(-c3ccc(Cl)cc3)n2)c(OC)c1	·	10	·	1	·
COc1ccc(OC)c(NC(=O)C(C)n2nc(C)c3c(C)n(-c4ccccc4)nc3c2=O)c1 (centres undefined)	·	2	·	-1	·
COc1ccc(-c2oc3cccnc3c2/C=C/c2ccc(OC)c(OC)c2)cc1	30*	-3	-1	1	9
C=CCc1cccc2cc(-c3nc4ccc(C(=O)O)cc4[nH]3)c(=O)oc12	·	6	·	-2	·
CC1(C)CCN2CCC(C)(C)c3c(O)ccc1c32	-2	4	4	34*	2
COc1cc(S(=O)(=O)NCc2ccc3c(c2)OCO3)c(OC)cc1C	-8	1	-1	0	-6

Screening results (PubChem)
